Assay [1] is described as follows: Nuclear factor erythroid 2-related factor 2/antioxidant responsive element (Nrf2/ARE) small molecule agonists: qHTS cell viability counter screen in human keratinocytes (AID 1919968; active means well fitted curve in the direction sought with a large enough effect in the repeat runs; an effect the other way counts as inactive or inconclusive; further: nearly all actives have a fitted effect of over 55% in size; further: potency means the concentration at half of the fitted maximal effect). In a few lines: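 Stably transfected HaCaT (KeratinoSens), 1,500/well. Test agents in DMSO were applied for 23 h, 37 C/5% CO2. CellTiter-Fluor was incubated 1 h before the fluorescence read.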

Assay [2] has as its target Gonadotropin-releasing hormone receptor (Homo sapiens) (UniProt P30968). The assay is described as follows: Human gonadotropin-releasing hormone receptor (GnRHR) small molecule agonists, calcium flux assay in GnRHR-HEK293 cells (AID 1920063). Further: nearly all actives have a fitted effect of over 35% in size. In a few lines: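 Stable human GnRHR HEK293 line. 18 h plating, then calcium dye for 1 h at 37 C. Agonist-mode compound addition from DMSO stocks; fluorescence monitored 3 min.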

Assay [3] deals with KiSS-1 receptor (Homo sapiens) (UniProt Q969F8). The assay is described as follows: Human kisspeptin (KISS1R) small molecule agonists, calcium flux assay in KISS1R-HEK293 cells (AID 1920064; active means well fitted curve in the direction sought with a large enough effect in the repeat runs; an effect the other way counts as inactive or inconclusive). The gist of the method:
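After overnight (18 h) culture at 37 C/5% CO2, human KISS1R-HEK293 cells received calcium dye for 1 h, then test compound; emission at 540 nm (excitation 480 nm) was tracked for 3 min.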

Assay [4] can be described thus: G protein-coupled receptor (GPCR) small molecule agonists, calcium flux assay: HEK293 wild type cell line counter screen (AID 1920065). The gist of the method:
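Following 18 h incubation at 37 C/5% CO2, plates got calcium dye for 1 h; compounds, ATP or DMSO were then pinned in and fluorescence followed kinetically (480/540 nm).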

A short description of assay [5]: p53 small molecule agonists, cell-based qHTS assay with human liver microsomes (AID 1963577).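 Further: p53 response element beta-lactamase reporter cells with liver microsomes plus NADPH.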 In a few lines:
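Steps: plate p53RE-bla cells, incubate 5 h at 37 C; add compound in DMSO; add microsomes (0.5 mg/mL final) and NADPH (0.5 mg/mL final); incubate 16 h at 37 C; add LiveBLAzer, 2 h RT; read fluorescence.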
A general note: qHTS replaces the single test concentration by a dilution series.

The nature of assay [6]: p53 small molecule agonists, cell-based qHTS assay with rat liver microsomes (AID 1963578). In a few lines: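 Metabolic activation is supplied by rat liver microsomes with NADPH (each 0.5 mg/mL final). p53RE-bla cells incubate with compound 16 h at 37 C; reporter activity is measured by LiveBLAzer fluorescence.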
A short description of assay [7]: p53 small molecule agonists, cell-based qHTS assay with human liver microsomes: qHTS cell viability counter screen (AID 1963579). Further: nearly all actives have a fitted effect of over 45% in size. The gist of the method: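 After the 460/530 nm beta-lactamase read, CellTiter-Glo was added to the same wells and luminescence measured after 30 min at room temperature, giving viability of p53RE-bla cells treated 16 h with compounds plus microsomes and NADPH.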

Assay [8] is described as follows: p53 small molecule agonists, cell-based qHTS assay with rat liver microsomes: qHTS cell viability counter screen (AID 1963580). Further: nearly all actives have a fitted effect of over 45% in size. The gist of the method: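 Cytotoxicity counter screen: intracellular ATP read by CellTiter-Glo luminescence in the p53 reporter wells. HCT-116 p53RE-bla cells were treated for 16 h at 37 C alongside rat liver microsomes and NADPH, each 0.5 mg/mL final.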

A short description of assay [9]: p53 small molecule agonists, cell-based qHTS assay: qHTS cell viability counter screen (AID 1963581). Further: nearly all actives have a fitted effect of over 45% in size. The gist of the method:
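qHTS counter screen: 16 h compound exposure at 37 C of p53RE-bla HCT-116 cells (4,000 per well, seeded 5 h prior), cell viability by ATP luminescence.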

Assay [10] addresses 5-hydroxytryptamine receptor 2A (Homo sapiens) (UniProt P28223). Put plainly: 5-hydroxytryptamine receptor 2A (HTR2A) small molecule antagonists, cell-based qHTS assay (AID 1963586). Further: nearly all actives have a fitted effect of over 45% in size. Further: potency means the concentration at half of the fitted maximal effect. In a few lines:
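CHO cells stably expressing human HTR2A were plated for 18 h at 37 C, then loaded with calcium dye for 1 h. Compounds were preincubated 5 min at room temperature before DOI (4 nM solution) was added. Kinetic fluorescence was read for 3 min.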

The target is the same in assay [11]. Put plainly: 5-hydroxytryptamine receptor 2A (HTR2A) small molecule agonists, cell-based qHTS assay (AID 1963587). Further: nearly all actives have a fitted effect of over 30% in size. The gist of the method: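 Kinetic calcium-flux fluorescence (2 min, 1 sec intervals) after compound addition in agonist mode. HTR2A-CHO cells were cultured 18 h, then dye-loaded 1 h at 37 C.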
The target in assay [12] is Muscarinic acetylcholine receptor M1 (Homo sapiens) (UniProt P11229). Put plainly: Cholinergic receptor muscarinic 1 (CHRM1) small molecule agonists, cell-based qHTS assay (AID 1963589). Further: nearly all actives have a fitted effect of over 35% in size. In a few lines: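 Kinetic fluorescence (1 s intervals) of calcium-sensitive dye in human M1 CHO cells after compound addition; cells pre-incubated 18 h at 37 C/5% CO2 and dye-loaded 1 h.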

Assay [13] concerns the target Beta-2 adrenergic receptor (Homo sapiens) (UniProt P07550). The assay is described as follows: Adrenergic beta2 receptor (ADRB2) small molecule antagonists, cell-based qHTS assay (AID 1963592). Further: series mostly up to about 92 µM; nearly all actives have a fitted effect of over 50% in size. The gist of the method:
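Assay format: CHO-ADRB2 cells, 18-20hr seeding at 37C/5% CO2, then compound plus 1nM isoproterenol agonist mix for 0.5hr RT. Homogeneous time-resolved fluorescence cAMP detection after 1hr, expressed as 665/615 nm ratio.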

For assay [14], the target named is D(2) dopamine receptor (Homo sapiens) (UniProt P14416). The assay is described as follows: Dopamine D2 receptor (DRD2) small molecule agonists, cell-based qHTS assay (AID 1963594). Further: nearly all actives have a fitted effect of over 35% in size. In a few lines:
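cAMP accumulation in DRD2-HEK293 cells measured by HTRF after 1 h detection; compounds added 10 min before NKH477 (200nM […]) forskolin-analogue stimulation, 30 min at room temperature, with Ro20-1724 present at 0.1 mM final.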

The target is the same in assay [15]. Put plainly: Dopamine D2 receptor (DRD2) small molecule antagonists, cell-based qHTS assay (AID 1963595; active means well fitted inhibition curve with a large enough effect in the signal ratio in the repeat runs, with a control signal flat; the % refers to the signal ratio). In a few lines: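 Cells were plated and grown for 24 h at 37 °C. Ro20-1724 (0.1 mM final) went in first, then compound for 10 min. NKH477 (200 nM) with quinpirole (12 nM) followed for 30 min at RT, then HTRF detection reagents for 1 h.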
A short description of assay [16]: p53 small molecule agonists, cell-based qHTS assay (AID 1963582; active means well fitted activation curve with a large enough effect in the signal ratio in the repeat runs, not every such curve was filed as active; the % refers to the signal ratio). The gist of the method: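 Measured: fluorescence from cleaved LiveBLAzer substrate. System: p53RE-bla cells, 16 h compound treatment at 37 C, 2 h substrate step at room temperature.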
Assay [17] concerns the target Muscarinic acetylcholine receptor M1 (Homo sapiens) (UniProt P11229). The assay is described as follows: Cholinergic receptor muscarinic 1 (CHRM1) small molecule antagonists, cell-based qHTS assay (AID 1963588). Further: nearly all actives have a fitted effect of over 40% in size. In a few lines: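 Compounds were tested at 15 concentrations in three independent runs. Dye-loaded CHRM1-CHO cells were exposed 5 min at room temperature before stimulation by acetylcholine added at 50nM. Intracellular calcium was read kinetically on FDSS for 3 min.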

Assay [18] in a line: cAMP Responsive Elements (CRE) small molecule agonists, cell-based qHTS assay (AID 1963590). The gist of the method: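 Test agents in DMSO were incubated 3 h at 37 C/5% CO2 with CRE-bla HEK 293T cells seeded 18 h earlier; LiveBLAzer B/G FRET substrate was added and read after 2 h at room temperature.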
Assay [19] is described as follows: cAMP Responsive Elements (CRE) small molecule antagonists, cell-based qHTS assay (AID 1963591; active means well fitted inhibition curve with a large enough effect in the signal ratio in the repeat runs, not every such curve was filed as active; the % refers to the signal ratio). In a few lines: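 Reporter line CRE-bla HEK 293T in dialyzed-FBS DMEM; cells preincubated 18 h, treated 3 h with compound plus NKH477 (0.25 uM final); LiveBLAzer FRET, 2 h RT.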
Assay [20] addresses Beta-2 adrenergic receptor (Homo sapiens) (UniProt P07550). Put plainly: Adrenergic beta2 receptor (ADRB2) small molecule agonists, cell-based qHTS assay (AID 1963593).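 Further: CHO cells stably overexpressing human ADRB2.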 In a few lines: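 CHO cells stably over-expressing ADRB2 were plated overnight at 37C, then dosed with compounds plus a stimulation mix containing 100uM IBMX and 25uM Ro-20-1724 for 0.5hr at room temperature. cAMP was measured by HTRF competition, 1hr.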

SMILES strings stand for the structures. Records with an inconclusive call do not appear. The source made the active and inactive calls. Unless noted, the call rests on the fitted dose curve.

Chain of Beta-2 adrenergic receptor (Homo sapiens) (P07550 whole entry, looked up): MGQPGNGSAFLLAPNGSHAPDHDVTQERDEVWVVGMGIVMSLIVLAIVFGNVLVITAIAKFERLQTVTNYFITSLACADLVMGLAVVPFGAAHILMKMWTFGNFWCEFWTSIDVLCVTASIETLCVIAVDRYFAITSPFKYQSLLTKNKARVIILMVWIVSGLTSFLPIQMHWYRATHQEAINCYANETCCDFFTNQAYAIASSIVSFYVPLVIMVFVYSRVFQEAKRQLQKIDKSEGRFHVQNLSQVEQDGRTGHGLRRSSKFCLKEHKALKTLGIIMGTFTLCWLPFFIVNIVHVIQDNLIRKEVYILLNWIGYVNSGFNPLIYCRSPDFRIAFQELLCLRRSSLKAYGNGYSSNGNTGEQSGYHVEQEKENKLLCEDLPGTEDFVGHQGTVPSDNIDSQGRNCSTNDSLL
Chain of 5-hydroxytryptamine receptor 2A (Homo sapiens) (P28223 whole entry, looked up): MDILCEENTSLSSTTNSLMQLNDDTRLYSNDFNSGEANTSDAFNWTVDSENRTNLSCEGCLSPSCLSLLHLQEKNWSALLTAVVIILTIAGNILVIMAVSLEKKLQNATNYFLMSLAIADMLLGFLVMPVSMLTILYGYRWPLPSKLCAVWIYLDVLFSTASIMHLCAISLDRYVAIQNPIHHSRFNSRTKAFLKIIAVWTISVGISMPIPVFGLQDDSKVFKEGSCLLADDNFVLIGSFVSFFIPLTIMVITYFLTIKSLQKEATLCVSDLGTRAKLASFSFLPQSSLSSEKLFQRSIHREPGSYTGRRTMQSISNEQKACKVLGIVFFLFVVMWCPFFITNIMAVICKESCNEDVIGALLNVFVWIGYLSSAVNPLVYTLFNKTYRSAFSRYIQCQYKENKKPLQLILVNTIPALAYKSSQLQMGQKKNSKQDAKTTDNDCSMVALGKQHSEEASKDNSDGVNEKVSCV
Chain of Muscarinic acetylcholine receptor M1 (Homo sapiens) (P11229 whole entry, looked up): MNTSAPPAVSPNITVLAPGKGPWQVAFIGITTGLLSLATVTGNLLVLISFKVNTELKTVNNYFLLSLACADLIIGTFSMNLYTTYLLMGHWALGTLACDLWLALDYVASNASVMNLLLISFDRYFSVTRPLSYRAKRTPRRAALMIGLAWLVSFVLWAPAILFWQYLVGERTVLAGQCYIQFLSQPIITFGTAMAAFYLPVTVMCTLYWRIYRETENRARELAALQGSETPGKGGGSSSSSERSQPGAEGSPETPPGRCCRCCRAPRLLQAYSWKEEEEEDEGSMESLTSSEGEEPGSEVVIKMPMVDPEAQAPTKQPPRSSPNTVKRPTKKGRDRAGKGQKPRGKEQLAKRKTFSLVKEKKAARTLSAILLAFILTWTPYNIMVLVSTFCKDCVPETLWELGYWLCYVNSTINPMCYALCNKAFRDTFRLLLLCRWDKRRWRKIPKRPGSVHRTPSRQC
Chain of Gonadotropin-releasing hormone receptor (Homo sapiens) (P30968 whole entry, looked up): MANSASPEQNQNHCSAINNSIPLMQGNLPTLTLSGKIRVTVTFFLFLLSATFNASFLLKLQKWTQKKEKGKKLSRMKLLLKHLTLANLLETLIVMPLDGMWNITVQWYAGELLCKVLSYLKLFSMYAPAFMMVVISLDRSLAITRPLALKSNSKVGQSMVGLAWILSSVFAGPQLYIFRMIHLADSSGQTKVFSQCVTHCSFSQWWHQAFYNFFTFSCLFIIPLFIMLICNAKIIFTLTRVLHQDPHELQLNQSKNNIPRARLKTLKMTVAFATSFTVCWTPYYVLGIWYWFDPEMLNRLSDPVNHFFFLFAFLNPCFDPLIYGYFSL
Chain of D(2) dopamine receptor (Homo sapiens) (P14416 whole entry, looked up): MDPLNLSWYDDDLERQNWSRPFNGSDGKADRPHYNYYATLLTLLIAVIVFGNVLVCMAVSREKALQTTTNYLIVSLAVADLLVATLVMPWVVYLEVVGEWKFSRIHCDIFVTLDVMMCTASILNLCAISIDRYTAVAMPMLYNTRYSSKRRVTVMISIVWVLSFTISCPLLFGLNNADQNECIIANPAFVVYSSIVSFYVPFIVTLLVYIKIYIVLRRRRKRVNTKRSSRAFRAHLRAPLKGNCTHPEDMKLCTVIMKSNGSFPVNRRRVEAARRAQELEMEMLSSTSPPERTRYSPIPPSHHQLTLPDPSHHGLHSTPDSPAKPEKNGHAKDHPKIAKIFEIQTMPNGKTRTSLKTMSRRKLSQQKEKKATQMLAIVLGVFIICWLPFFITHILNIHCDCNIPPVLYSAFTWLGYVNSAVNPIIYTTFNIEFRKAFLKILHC
Chain of KiSS-1 receptor (Homo sapiens) (Q969F8 whole entry, looked up): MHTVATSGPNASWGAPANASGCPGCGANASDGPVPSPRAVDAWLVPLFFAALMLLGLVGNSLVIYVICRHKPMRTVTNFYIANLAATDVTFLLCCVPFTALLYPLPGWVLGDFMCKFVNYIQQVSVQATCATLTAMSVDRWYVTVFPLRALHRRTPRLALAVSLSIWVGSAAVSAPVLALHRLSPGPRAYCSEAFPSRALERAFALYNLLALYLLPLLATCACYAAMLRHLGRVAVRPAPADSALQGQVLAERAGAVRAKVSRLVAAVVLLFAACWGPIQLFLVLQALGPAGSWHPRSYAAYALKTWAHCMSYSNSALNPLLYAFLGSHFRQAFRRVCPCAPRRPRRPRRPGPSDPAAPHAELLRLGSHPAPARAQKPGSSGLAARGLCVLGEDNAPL

For `COc1cc(/C=C/c2ccccc2)oc(=O)c1`, the Potency entry in assay [1], in assay [2], in assay [3], in assay [4], in assay [5] and in assay [6] was “inactive” throughout. For the same compound, the Potency result in assay [7], in assay [8], in [9], in assay [10], in assay [11] and in [12] was “inactive” throughout. The Potency entry in assay [13], in [14] and in assay [15] was “inactive” throughout.

In the case of `CN(C)Cc1cc(C(C)(C)C)c(O)c(C(C)(C)C)c1`, the Potency entry in assay [1], in assay [2], in [3], in assay [4], in assay [5] and in assay [6] was “inactive” throughout. Besides, the Potency entry in assay [7], in assay [8], in assay [16], in assay [11], in assay [17] and in assay [12] was “inactive” throughout. Moreover, the Potency result in assay [18], in assay [19] and in assay [14] was “inactive” throughout. In addition, the Potency in assay [10] was 3.75 µM (active).

Regarding `C=Cc1ccncc1`, the Potency result in assay [1], in [2], in assay [3], in assay [4], in assay [5] and in assay [6] was “inactive” in each case. Further, the Potency result in [7], in assay [8], in assay [16], in assay [10], in assay [17] and in assay [12] was “inactive” in each case. Moreover, the Potency result in [18], in assay [19], in [13], in assay [20], in [14] and in [15] was “inactive” throughout.

`COc1ccc2cc(CCC(C)=O)ccc2c1`: the Potency entry in assay [1], in assay [2], in [3], in assay [4], in assay [5] and in assay [6] was “inactive” in each case. The Potency result in assay [7], in assay [8], in assay [9], in assay [19], in assay [13] and in assay [20] was “inactive” each time. Besides, the Potency result in assay [15] is “inactive”.

Turning to `CCN(CC)CC`, the Potency entry in [1], in assay [2], in [3], in assay [4], in assay [5] and in assay [6] was “inactive” in each case. The Potency result in assay [7], in assay [8], in [9], in assay [11], in [17] and in [19] was “inactive” in each case. The Potency entry in assay [13], in [14] and in [15] was “inactive” each time.

As to `C[C@H]1[C@H](NC(=O)/C(=N/OC(C)(C)C(=O)O)c2csc(N)n2)C(=O)N1S(=O)(=O)O` (stereo in doubt), the Potency entry in assay [1], in assay [2], in assay [3], in assay [4], in assay [5] and in assay [6] was “inactive” each time. The Potency result in assay [7], in [8], in assay [9], in assay [18], in assay [13] and in assay [15] was “inactive” throughout.

Regarding `Oc1ccc(N=Nc2ccccc2)cc1`, the Potency in assay [1] is 55.2 µM (active). Besides, the Potency entry in assay [2], in assay [3], in assay [4], in [5], in assay [6] and in assay [7] was “inactive” in each case. In addition, the Potency result in assay [8], in [16], in assay [11], in assay [17], in assay [12] and in assay [18] was “inactive” in each case. For the same compound, the Potency result in assay [19], in assay [14] and in [15] was “inactive” throughout.

Take `CCC(Cl)CCC(Cl)C(Cl)CC(Cl)C(Cl)C(Cl)CCl` (configuration not stated): the Potency result in assay [1], in [2], in [3], in assay [4], in assay [5] and in assay [6] was “inactive” throughout. The Potency result in [7], in assay [9], in assay [16], in assay [10], in assay [11] and in assay [17] was “inactive” each time. The Potency entry in [12], in [18], in assay [19], in [13] and in [14] was “inactive” in each case.
